According to PubChem BioAssay AID624172 (National Center for Advancing Translational Sciences (NCATS), 2012):
Among all 380,000 compounds or so, about 25 (0.007%) were called active. The call rests on the fitted dose curve; in most records, active means well fitted activation curve with a large enough effect; inconclusive means small, poorly fitted or top-dose-only effect; inactive means no such curve, though single readings can be large or run the other way. These entries were drawn from the full list. Square brackets hold non-standard residues; d marks the D form. Side chains are listed from the residue outwards. Peptide text beside a SMILES is read from it. * marks the point of attachment. X1 = CCC(C)C(N)C1=NC(C(=O)*)CS1; Orn = NCCC[CH](N)C(=O)O

Molecular target: Glucagon-like peptide 1 receptor (Homo sapiens) (UniProt P43220)
Experiment: qHTS of GLP-1 Receptor Agonists
Conditions: HEK293 GLP-1R CRE-luciferase, luminescence, 4-6 h, cells express a hypersensitive GLP-1R form; series mostly up to 45.6 µM
Source text: The overall goal of this project was to develop a novel assay for discovering small molecule ligands for class B1 G protein-coupled receptors (GPCRs). Very few agonists (or inverse agonists) with generally weak activity for this entire group of physiologically important receptors are known to date. To establish proof-of-principle that this critical bottleneck can be overcome with a suitable screening approach, our studies focused on the class B1 receptor for glucagon-like peptide-1 (GLP-1R), a potential therapeutic target for diabetes and neurodegenerative disease.
The assay was developed in a "mix and measure" format using a cell-based functional readout. Toward this goal, stably transfected HEK293 cell clones were established that co-express (i) a cAMP-responsive luciferase reporter gene, and (ii) GLP-1Rs that upon ligand interaction either stimulate (agonists) or inhibit (inverse agonists) luciferase activity. In different cell lines to be used for screening, expressed GLP-1Rs are specifically optimized for high sensitivity detection of either weak agonists (hypersensitive receptor) or inverse agonists (constitutively active receptor mutant). In addition, control cell lines were developed that express either the cAMP-responsive reporter gene without recombinant GLP-1Rs (enabling initial exclusion of GLP-1R independent effects of candidate probes), or the reporter gene together with wild type GLP-1Rs (for confirmation of probe activity at this receptor), or the reporter gene in combination with the constitutively active orphan receptor GPR119 (enabling initial exclusion of GLP-1R independent inhibitory effects of candidate inverse agonists).
To that end, this assay was optimized for 1536-well format and screened against the MLSMR.
NIH Molecular Libraries Probe Production Network [MLPCN]
NIH Chemical Genomics Center [NCGC]
PI Name: Martin Beinborn, Tufts Medical Center
In a white solid 1536-well plate, 6 uL of cells are dispensed in DMEM without phenol red, 10% Nu serum, and 1% pen-strep medium. The plates are then incubated for 12 hours at 37 deg C at 5% CO2 before 23 nL of compounds are added. After a 4-6 hr incubation at37 deg C and 5% CO2, 3 uL of detection reagent are added and after a 12 min incubation at RT, a luminescent read is obtained on the ViewLux.

Sequence of Glucagon-like peptide 1 receptor (Homo sapiens) (P43220 whole entry, looked up): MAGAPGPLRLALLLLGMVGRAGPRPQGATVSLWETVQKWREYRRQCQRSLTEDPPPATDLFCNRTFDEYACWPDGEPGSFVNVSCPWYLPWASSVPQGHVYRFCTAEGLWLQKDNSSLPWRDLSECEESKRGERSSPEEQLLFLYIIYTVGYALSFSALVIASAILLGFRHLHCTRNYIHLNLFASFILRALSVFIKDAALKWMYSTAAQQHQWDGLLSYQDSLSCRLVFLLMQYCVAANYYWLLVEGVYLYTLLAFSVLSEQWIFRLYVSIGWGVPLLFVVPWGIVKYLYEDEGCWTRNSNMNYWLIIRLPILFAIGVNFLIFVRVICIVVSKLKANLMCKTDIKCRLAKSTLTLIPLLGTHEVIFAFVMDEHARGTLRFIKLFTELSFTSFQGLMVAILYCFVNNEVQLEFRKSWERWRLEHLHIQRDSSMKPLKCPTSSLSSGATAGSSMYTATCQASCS

outcome, inactive:
CCc1cccc(NC(=O)CSc2nccn2C)c1
CO[C@H]1C[C@@H](O[C@@H]2[C@@H](C)O[C@@H](O[C@@H]3/C(C)=C/CC4C[C@@H](C[C@]5(C=C[C@@H](C)[C@H](C6CCCCC6)O5)O4)OC(=O)[C@@H]4C=C(C)[C@@H](O)[C@H]5OC/C(=C\C=C\[C@@H]3C)[C@]54O)C[C@H]2OC)O[C@@H](C)[C@@H]1O
CCC(C)C(N)C1=NC(C(=O)NC(CC(C)C)C(=O)NC(CCC(=O)O)C(=O)NC(C(=O)NCCCCC2NC(=O)C(CC(N)=O)NC(=O)C(CC(=O)O)NC(=O)C(Cc3cnc[nH]3)NC(=O)C(Cc3ccccc3)NC(=O)C(C(C)CC)NC(=O)C(CCCN)NC2=O)C(C)CC)CS1 (stereo not drawn) (cyclo(DNK([Ile-Glu-Leu-X1])[Orn]IFH); configuration not given here)
COc1ccc(Cl)cc1NC(=O)Cn1c(=O)c2ccccc2n2nncc12
Cc1ccc(CNC(=O)Cn2c(=O)ccc3cc(S(=O)(=O)N4CCCC4)ccc32)cc1
CCc1ccccc1NC(=O)Cn1c(=O)n(-c2cccc(C)c2)c(=O)c2c1c1cc(OC)ccc1n2C
CCOc1ccc(NS(=O)(=O)c2ccc(N)cc2)nn1
Cc1ccc(-c2nnc(SCc3ccccc3C)o2)cc1
O=C(/C=C/c1cccc(F)c1)NC1CC1
CCOC(=O)c1ccccc1NC(=O)CCc1c(C)nc2c(c1C)c(=O)n(C)c(=O)n2C
Cc1cc(C)cc(NC(=O)Cn2c(=O)c3ccccc3n3nncc23)c1
FCOC(C(F)(F)F)C(F)(F)F
COc1ccccc1N1CCN(c2ncnc3onc(-c4ccc(F)cc4)c23)CC1
Cc1ccc(C)c(N2CCN(S(=O)(=O)c3ccc4c(c3)C(C(C)C)C(=O)N4)CC2)c1 (stereo unspecified)
NCCCCC(N)C(=O)O (stereo unspecified)
Cn1c(=O)nc2n(-c3ccc(Br)cc3)c3cccc(Cl)c3cc-2c1=O
Cc1ccc(-n2nnnc2CNC(=O)c2ccccc2C)cc1C
COc1ccc(NC(=O)Cn2c(=O)n(Cc3ccc(C(=O)NCc4ccccc4Cl)cc3)c(=O)c3ccccc32)cc1
Cc1cccc(NC(=O)CSc2nc3c([nH]c4ccccc43)c(=O)n2-c2cc(C)cc(C)c2)c1
CC1(C)OC2CC(=O)OC[C@@]23C1CC(=O)[C@]1(C)C3CC[C@@]2(C)C(c3ccoc3)OC(=O)C3O[C@@]321 (stereo partly specified)
Cc1ccc(C(=O)CSc2nc(-c3ccccc3)nc3c2CCCC3)c(C)c1
